Inconclusive results are not listed. Activity calls are given as the source filed them. Calls come from the whole dose curve; as a rule, active = well fitted activation curve with a large enough effect; inconclusive = small, poorly fitted or top-dose-only effect; inactive = flat fitted curve, though single readings scatter.
Experiment: qHTS for Inhibitors of Cell Surface uPA Generation: Confirmatory Assay for Cherry-picked Compounds
Settings: cell surface uPA activity generation, qHTS confirmation; series mostly up to 115 µM
Outline: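 RAW 264.7 cells at 4000/well, incubated overnight, then treated with compounds. After 24 h at 37 C, viability was read by ATPlite luminescence. An increase in signal indicates blocked uPA-dependent LF entry.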

Potency, inactive:
CCCn1nnc(NC(=S)NC(=O)c2ccccc2OC)n1
C=CCn1c(SCc2ccc(C(=O)NCCO)cc2)nc2ccccc2c1=O
Cc1ccc(NC(=O)CC2OC(=O)c3ccccc32)cc1S(=O)(=O)N1CCOCC1 (centres undefined)
CCC(C)Nc1cc(C)nc2ncnn12 (centres undefined)
Cc1noc(C)c1COc1ccc(C(=O)N2CCN(S(=O)(=O)c3ccc(Cl)cc3)CC2)cc1
Cc1cc(COc2ccccc2)oc1C(=O)O
COc1ccc(C2=C/C(=C\c3ccccc3OC(C)=O)C(=O)O2)cc1
COc1cc(/C=N/NC(=O)c2ccncc2)ccc1O
CCc1ccccc1NC(=O)CN(C)C(=O)CSc1nnc(Nc2cccc(C)c2C)s1
C[C@H]([C@H](O)c1ccccc1)N(C)C(=O)CN
CN1CC[C@]23c4ccccc4N[C@H]1[C@]21CCN(C)[C@H]3Nc2ccccc21
CSCC[C@H](NC(=O)[C@H](Cc1ccccc1)n1c(=O)[nH]c2ccccc2c1=O)C(=O)N1CCC[C@H]1C(=O)O
Cc1ccc(NC(=O)C(C)S)cc1 (centres undefined)
Cc1ccc(C(=O)NC(=S)Nc2ccc3[nH]c(=O)[nH]c3c2)c(C)c1
Cc1ccc(N=C2SCCCN2C(=O)c2cccc(N3C(=O)CCC3=O)c2)cc1Cl
CC(C)C[C@H]1CN([C@@H](CC(C)C)CN2CCCC2CN2C(=S)NC[C@@H]2Cc2ccc(O)cc2)C(=S)N1CC1CCCCC1 (some centres undefined)
CCCCCOC(=O)C1=C(C)NC(=O)NC1c1ccccc1 (centres undefined)
O=C(CN(c1ccccc1F)S(=O)(=O)c1ccccc1)Nc1ccc2c(c1)OCCO2
Cc1nnc2ccc(-c3ccc(NS(=O)(=O)c4ccc(Cl)s4)cc3)nn12
CCN1CCCCC(=N/O)/C(=N/O)CCCC1
CC(/C=C1\SC(=S)N(CCCC(=O)Nc2ccc(C(=O)O)cc2)C1=O)=C\c1ccccc1
Cc1cc(C)n2c(SCC#N)nnc2n1
O=C(NNC(=O)c1cccc(-n2cccc2)c1)c1ccc(F)cc1
O=C(/C=C/c1ccc(O)c(O)c1)O[C@@H]1C[C@](O)(C(=O)O)C[C@@H](O)[C@H]1O
O=C(O)CCc1nn2c3ccccc3n(CC(=O)O)c2nc1=O
CC(OC(=O)c1cccc(-n2cnnn2)c1)C(=O)Nc1ccc(F)c(F)c1F (centres undefined)
COc1ccc(N2CC(C(=O)Nc3nnc(SCCC4OCCO4)s3)CC2=O)cc1 (centres undefined)
O=C(Nc1ccc(S(=O)(=O)N2CCOCC2)cc1)c1cc(-c2ccccc2O)n[nH]1
CCc1c(C)sc(NC(=S)N2CC(C)OC(C)C2)c1C(=O)OC (centres undefined)
COc1ccc(C)cc1NC(=O)NNC(=O)C1CCC(C(C)(C)C)CC1 (centres undefined)
CCOc1cc(C(=O)OCC(=O)c2cc(C)n(CC3CCCO3)c2C)ccc1OCC(=O)N1CCOCC1 (centres undefined)
CC1CS(=O)(=O)CCN1N=Cc1ccc([N+](=O)[O-])o1 (centres undefined)
CCC(=O)N1CCC(NC(=O)Nc2ccc(OC(F)(F)F)cc2)CC1
C=C(C(=O)O)C1CCC2(C)CCCC(C)(O)C2C1 (centres undefined)
Nc1cc(=O)[nH]c(SCC(=O)Nc2cccc([N+](=O)[O-])c2)n1
O=C1CCCc2ccccc2N1Cc1ccc(F)cc1
COc1ccccc1CNC(=O)CCn1c(=O)oc2ccccc21
CCc1ccc(N2CC(C(=O)Nc3ccc4c(c3)OCO4)CC2=O)cc1 (centres undefined)
COc1ccccc1CNC(=O)CCCn1nc(C)c2c(C)n(-c3ccccc3)nc2c1=O
